Screening results: PubChem, several laboratories
A selection: hits, their analogues and other compounds. The true share with any hit is near 5%.
SENP8 block-1: SENP8 protease inhibition; AID 2540; inhibition, % at 10 µM; Q96LD8; purified SENP8, Z-RLRGG-aminoluciferin cleavage, luminescence; 1.2% of 330,000 active; in the data active = inhibition above about 50%
Target sequence (Q96LD8 whole entry, looked up): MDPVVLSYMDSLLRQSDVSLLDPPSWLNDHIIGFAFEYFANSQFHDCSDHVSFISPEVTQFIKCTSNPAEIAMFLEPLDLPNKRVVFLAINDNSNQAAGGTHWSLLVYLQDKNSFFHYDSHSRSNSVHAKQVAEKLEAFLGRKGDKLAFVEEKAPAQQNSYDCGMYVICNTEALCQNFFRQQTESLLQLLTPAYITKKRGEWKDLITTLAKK
SENP7 inh: SENP7 protease inhibition; inhibition, % at 5 µM; AID 434973; Q9BQF6; recombinant SENP7, Z-RLRGG-aminoluciferin luminescence, 40 min; 1.5% of 330,000 active;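 active = inhibition above about 50% at the single test dose, limit read from the data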;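 also: plate controls were DMSO with enzyme for no effect and no enzyme buffer wells for full effect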
SENP6 block: blocks the human protease SENP6; inhibition, % at 10 µM; 1.8% of 330,000 active; Q9GZR1; Recombinant SENP6 catalytic domain, aminoluciferin luminescence;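 active = inhibition above about 50% at the single tested dose, limit read from the data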;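 also: plate controls were DMSO wells with enzyme for no effect and DMSO wells lacking enzyme for full effect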
SENP8 block-2: SENP8 (human) protease inhibition; recombinant SENP8, Nedd8 substrate fluorescence; 0.64% of 360,000 active; AID 602440; inhibition, % at 20 µM; in the data active = inhibition mostly above about 40%, no sharp cut-off; inactive = mostly below about 27%
AHR act: human AHR activation. activation, % at 5 µM. AID 2796. 2.5% of 320,000 active. P35869. AHR-responsive luciferase reporter cells, luminescence; in the data active = activation above about 47%;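 also: 0% = vehicle wells and 100% = reference agonist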
EBI2 block: blocks human EBI2 receptor beta-arrestin signaling | P32249 | EBI2 beta-arrestin recruitment, luminescence, 7a,25-OHC stimulated | inhibition, % at 5 µM | 0.81% of 360,000 active; in the data active = inhibition above about 38%;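 also: enzyme fragment complementation signal reports receptor beta-arrestin coupling in cells; 0% = agonist plus DMSO wells and 100% = wells without agonist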
SENP8 conf-1: human SENP8 inhibition, confirmed; AID 488912; 40% of 6,200 active; inhibition, % at 12.5 µM; Recombinant SENP8, Z-RLRGG-aminoluciferin luminescence, 60 min; shares compounds with SENP7 inh;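 active = mean inhibition across replicates above about 50%, limit read from the data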
SENP6 conf: confirmation of human SENP6 protease inhibitors; shares compounds with SENP7 inh; recombinant SENP6, Z-RLRGG-aminoluciferin luminescence; inhibition, % at 12.5 µM; 58% of 6,200 active; AID 488915
SENP7 confirm: human SENP7 inhibition, confirmed; shares compounds with SENP7 inh; recombinant SENP7, Z-RLRGG-aminoluciferin luminescence, 40 min; inhibition, % at 12.5 µM; 69% of 6,200 active; AID 488917
Casp3 select: caspase-3 inhibition (SENP selectivity assay) | shares compounds with SENP7 inh | purified caspase-3, Z-DEVD-aminoluciferin luminescence, 60 min | inhibition, % at 12.5 µM | 60% of 6,200 active | AID 488918;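 active = mean inhibition above about 50%, limit read from the data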;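 also: plate controls were enzyme with DMSO for no effect and wells without caspase-3 for full effect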
Target sequence (P42574 28-227 limits assumed): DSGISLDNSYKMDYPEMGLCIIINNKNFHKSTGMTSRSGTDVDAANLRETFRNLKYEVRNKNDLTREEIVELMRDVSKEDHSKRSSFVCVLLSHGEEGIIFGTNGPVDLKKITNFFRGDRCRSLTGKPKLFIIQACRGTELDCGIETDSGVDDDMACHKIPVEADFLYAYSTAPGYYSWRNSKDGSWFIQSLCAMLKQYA
SENP luc ctr: counter-screen for SENP inhibitors: luminescence interference | shares compounds with SENP7 inh | Pre-incubated SENP8/Z-RLRGG-aminoluciferin, luciferase luminescence interference | inhibition, % at 12.5 µM | 39% of 6,200 active | AID 488919;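 active = mean inhibition above about 50% when retested at one dose, limit read from the data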;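 also: plate controls were DMSO wells with completed reaction for no effect and substrate without enzyme for full effect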
SENP8 conf-2: SENP8 (human) inhibition, single concentration confirmation. purified SENP8, Nedd8-AMC/pro-Nedd8 cleavage fluorescence, 30 min. shares compounds with SENP8 block-2. inhibition, % at 25 µM. 15% of 1,400 active; in the data active = inhibition mostly above about 39%, no sharp cut-off; inactive = mostly below about 34%
Numbers without * were called inactive; . = no result shown.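 The calls were made as follows, unless noted: active = mean inhibition above about 50% in the one-dose retest (limit read from the data); inactive = the rest.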

SMILES	SENP8 block-1	SENP7 inh	SENP6 block	SENP8 block-2	AHR act	EBI2 block	SENP8 conf-1	SENP6 conf	SENP7 confirm	Casp3 select	SENP luc ctr	others
COc1ccc(NC(=O)c2ccc3c(c2)n(C)c(=O)n3C)cc1	3.6	4.4	0.7	17.9	-3.1	-5.4	.	.	.	.	.
Cc1ccc(C(=O)NCCc2ccccc2)cc1	23.5	54.3*	53.4*	2.9	-7.0	-1.3	38.7	36.1	77.1*	78.7*	57.8*
Cc1ccc2nc(-c3ccc(NC(=O)COC(=O)c4ccco4)cc3)sc2c1	-2.4	-4.4	-12.1	-435.8	-9.3	-6.0	.	.	.	.	.
CC1=NN(c2ccc(F)cc2)C(=O)C1C(c1cccc(O)c1)c1c(C)[nH]n(-c2ccc(F)cc2)c1=O (stereo unspecified)	27.2	57.8*	23.1	89.7*	31.7	8.9	-17.3	19.4	5.5	-2.5	-1.2	SENP8 conf-2=52.3*
O=C1Cc2ccccc2C(=O)N1c1cccc(Cl)c1	10.3	17.5	51.6*	70.8*	0.8	-1.3	8.6	32.8	22.2	13.8	3.4	SENP8 conf-2=40.8
CC(C)(C)OC(=O)NC1CC2CCCC(C1)N2Cc1ccccc1 (stereo unspecified)	-10.3	-6.0	-7.1	2.3	.	6.7	.	.	.	.	.
CC(C)(C)NC(=O)N1CCn2cccc2C1c1ccccc1F (stereo unspecified)	3.6	96.5*	-23.6	-1.0	0.8	2.7	1.4	7.9	7.6	8.0	6.3
COc1ccc(Cl)cc1S(=O)(=O)NCCCn1ccnc1	-3.6	-0.5	53.1*	16.7	0.7	-4.7	2.2	-3.0	-2.4	-2.7	-3.5
O=C1Cc2ccccc2C(=O)N1c1ccccc1	17.2	18.5	53.9*	52.8*	-2.5	3.2	5.2	10.5	8.5	15.3	6.5	SENP8 conf-2=4.3
COc1ccc(C(=O)c2cc3cccc(OC)c3o2)cc1	82.2*	82.7*	83.7*	-16.4	5.2	8.8	88.2*	86.3*	97.0*	76.5*	66.4*
Cn1cccc2[nH]c(=O)nc1-2	-0.7	-4.1	-8.5	-132.4	-0.8	-4.1	.	.	.	.	.
COc1ccccc1/C=N/Nc1nccnc1Cl	85.2*	90.8*	90.2*	-150.9	14.0	1.9	86.1*	84.8*	98.5*	95.3*	89.3*
COc1cc(SC)ccc1C(=O)Nc1ccc(Cl)cn1	87.0*	96.2*	14.1	-7.2	8.6	27.1	-1.2	-0.4	2.2	0.0	-3.4
CCc1ccc(/C=C2/SC(=S)N(CCC(=O)Nc3ccc(C(=O)O)cc3)C2=O)cc1	84.9*	74.5*	21.7	21.7	1.5	-3.0	11.6	10.9	1.7	2.8	-0.6
Cc1cc(C(=O)COC(=O)c2ccc3c(c2)OCO3)c(C)n1Cc1cccs1	-2.7	-5.2	-68.7	4.6	-2.6	-5.5	.	.	.	.	.
O=C(COc1ccc(Cl)cc1Cl)Nc1ccc(C(=O)Nc2ccccc2C(=O)O)cc1	-9.6	-4.0	0.0	-25.3	3.8	-11.5	.	.	.	.	.
O=C(Nc1nc(-c2ccc3c(c2)OCCO3)cs1)c1ccco1	83.1*	88.6*	86.1*	-50.9	12.2	-6.8	86.2*	86.0*	97.3*	74.9*	90.3*
COc1ccc(CN2C(=O)CN(S(C)(=O)=O)CC2(C)C(=O)Nc2c(C)cccc2C)cc1 (stereo unspecified)	.	.	.	8.2	.	2.0	.	.	.	.	.
CN(C)C(=O)c1ccc(Cc2cn(C)c3ccccc23)nc1	.	.	.	5.2	.	-7.1	.	.	.	.	.
COc1ccccc1C(c1nnnn1CCc1ccccc1)N1CCN(c2ccccc2)CC1 (stereo unspecified)	1.2	0.9	-8.8	8.0	4.7	16.8	.	.	.	.	.
COc1ccc(S(=O)(=O)N2CCOC2CNC(=O)C(=O)NCc2ccccn2)cc1C (stereo unspecified)	3.5	3.6	-7.1	6.8	-0.6	1.4	.	.	.	.	.
O=C(Nc1cccc(C(F)(F)F)c1)C1CC(=O)N(Cc2ccco2)C1 (stereo unspecified)	.	.	.	12.5	.	-0.9	.	.	.	.	.
CC(C)(C)C(=O)Nc1ccc(N=Nc2ccccc2)cc1	40.9	63.7*	-1.2	28.9	-7.4	12.1	40.3	60.8*	91.0*	59.3*	28.4
O=C1Cc2ccccc2C(=O)N1Cc1ccccc1	94.2*	79.5*	90.9*	85.1*	1.3	-8.1	39.3	88.5*	64.1*	72.0*	-6.8	SENP8 conf-2=34.6
CO[C@H]1CN(C)C(=O)c2ccc(NC(=O)c3ccc4c(c3)OCO4)cc2OC[C@H](C)N(CC2CC2)C[C@@H]1C	.	.	.	10.8	.	-0.7	.	.	.	.	.
SMILES	SENP8 block-1	SENP7 inh	SENP6 block	SENP8 block-2	AHR act	EBI2 block	SENP8 conf-1	SENP6 conf	SENP7 confirm	Casp3 select	SENP luc ctr	others
N#Cc1cnc2sc3ccccc3n2c1=N	92.7*	78.9*	94.2*	-179.2	6.2	3.2	94.6*	96.0*	100.3*	96.6*	93.9*
COc1ccccc1/C=C1\CCC(C2CCCC2)C1=O (stereo unspecified)	-1.3	-9.2	7.0	14.2	13.5	14.5	.	.	.	.	.
Cc1[nH]n(C(N)=S)c(=O)c1N=Nc1ccc(S(=O)(=O)N2CCCCCC2)cc1	49.0	26.4	72.8*	36.9	2.0	5.9	50.7*	43.4	48.5	45.2	19.7
O=C(Oc1ccc(-c2cn3c(n2)SCC3)cc1)c1ccccc1	0.1	71.4*	40.4	26.0	4.1	-23.6	12.2	21.6	15.6	51.4*	26.5
COc1cccc(CNC(=O)c2cc(=O)[nH]c3ccc(S(=O)(=O)N4CCOCC4)cc23)c1	7.6	-5.5	3.1	-73.7	-0.1	4.9	.	.	.	.	.
CN(Cc1cn[nH]c1-c1ccc(-c2ccccc2)cc1)CC1CCOCC1	4.1	-1.3	-4.8	6.2	16.2	-2.2	.	.	.	.	.
COc1ccc(-c2cn3nc(SCC(=O)NC4CCCCC4)ccc3n2)cc1	13.7	61.3*	18.2	-381.9	6.6	43.1	-13.5	-9.1	18.1	19.6	6.6
Cc1cc(C)n(C(=O)/C=C/c2cccs2)n1	-26.6	56.3*	-11.4	11.2	0.7	-8.0	1.3	-10.5	5.1	-6.2	8.0
Nc1ccc(-c2nc3cc(N)ccc3s2)cc1	83.9*	89.9*	75.5*	-428.6	40.2	1.2	92.8*	93.1*	100.2*	90.2*	90.3*
COc1c(/C=N/NC(N)=S)c(C)nn1-c1ccccc1	69.7*	9.4	-0.6	-0.5	3.2	2.1	-19.7	-14.5	-7.6	-7.4	-7.9
